Measurements taken from PubChem BioAssay AID743415 (Broad Institute, 2014).
Potency and affinity values are given separately. Calls of active or inactive are those of the source.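 Rule for the calls: active = compounds lowering Shn3 expression whose fitted half-maximal concentration is at most twice the top valid dose; inconclusive = flat partial decrease or an invalid curve fit; inactive = the rest.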

Assay: reduction of endogenous Shn3 mRNA, dose response, qPCR, Clone20 cells, cherry-pick (AID 743415)
Conditions: overnight; series mostly up to 35 µM

outcome, inactive:
CCn1cc(CN(C)S(=O)(=O)c2ccc3ccccc3c2)c(C)n1, Cc1onc(-c2ccccc2Cl)c1C(=O)N(C)C1CCCCC1, CC1Cc2cc(S(=O)(=O)N3CCN(c4ccc(Cl)cc4)CC3)ccc2N1C(=O)C1CC1 (configuration not stated), Cc1ccc2nc(NC(=O)C3CCN(S(=O)(=O)c4ccc5c(c4)oc(=O)n5C)CC3)sc2c1, CCN(CC)S(=O)(=O)c1ccc(S(=O)(=O)Nc2c(C)nn(C)c2C)cc1, O=C(COC(=O)c1n[nH]c2ccccc12)Nc1ccc(S(=O)(=O)N2CCCC2)cc1, CCOc1ccc(Cn2nnc(C(=O)Nc3cc(OC)cc(OC)c3)c2N)cc1, CCCCNc1cc(C)nc(NCc2ccccc2)n1, CCOC(=O)C1CCCN(S(=O)(=O)c2ccc(S(=O)(=O)N3CCCC3)cc2)C1 (configuration not stated), COc1ccc(-c2cc(C(F)(F)F)nc(S(C)(=O)=O)n2)cc1, COc1ccc(C(=O)Nc2nc3ccccc3s2)c(OC)c1, Cc1nc(NC(C)c2ccccc2)c2oc3ccccc3c2n1 (configuration not stated), Cn1nc(CC(=O)Nc2ccc3c(c2)OCCO3)c2ccccc2c1=O, COCCNc1nc(NCc2ccc(C(C)C)cc2)c2sccc2n1, CC(C)(C)C(=O)Nc1cc2nn(-c3ccccc3)nc2cc1Cl, COc1ccc(CC(=O)Nc2ccncc2Cl)cc1, O=C(CSc1c2c(nc3ccc(Cl)cc13)CCCC2)NCc1ccco1, O=C(Nc1ccc(N2CCOCC2)cc1)c1ccc(Cl)c(S(=O)(=O)N2CCCC2)c1, COc1ccccc1NS(=O)(=O)c1cc(NC(=O)c2ccc(Cl)nc2)ccc1Cl, CN(c1ccccc1)S(=O)(=O)c1cccc(NC(=O)CSc2nncs2)c1, Cc1cccc(-c2noc(CN(C(=O)C(c3ccccc3)c3ccccc3)C(C)C)n2)c1, CCCCOCCCNc1ncnc2c1[nH]c1ccccc12
